For 83 compounds, activity change, negative = inhibition results are on record in PubChem BioAssay AID2472 (National Center for Advancing Translational Sciences (NCATS), 2010).

The campaign covered roughly 290,000 compounds. About 2,000 (0.69%) were called active. The entries come from a sample that favours actives as a whole. Unmarked numbers belong to inactive results. No stated cut-off is given here; in the data, active means activity change below about -30%; inactive means the rest, inconclusive results apart.
On the % scale 0 is the no-effect control and ±100 the full control effect.

A short description of the experiment: qHTS Assay for Inhibitors of Fructose-1,6-bisphosphate Aldolase from Giardia Lamblia: Coupling assay counterscreen. To be noted: coupling enzyme system counterscreen, AmpLite Red fluorescence; at 58.2 µM (top of the series). In short, it runs like this: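 Compounds tested against the coupling enzymes alone at 57.5 uM final; readout was AmpLite Red fluorescence (525/598 nm) after 20 min at RT.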
In general terms: qHTS replaces the single test concentration by a dilution series.
For the compound `Cc1ccc(/C=N/NC(=O)CNC(=O)COc2ccccc2)o1`, the activity change, negative = inhibition is 0.654%.

As to `CCOc1ccc(CCNC(=O)Nc2ccccc2)cc1OCC`, the activity change, negative = inhibition is 1.61%.

Consider `CN(CCc1ccccn1)C(=O)c1ccc(OC2CCN(CCc3ccccc3)CC2)cc1`, for which the activity change, negative = inhibition is 6.37%.

For `Cc1ccc(-c2ccc(/C=N/NC(=O)CN3CCOCC3)o2)cc1[N+](=O)[O-]`, the activity change, negative = inhibition was -44% (active).

As to `COc1cc2c(C(=O)N3CCN(C)CC3)c(CSc3ccccc3)n(C)c2cc1Br`, the activity change, negative = inhibition is 1.25%.

Take `N#Cc1c(N)sc2c1CCN(C(=O)OCc1ccccc1)C2`: the activity change, negative = inhibition is -39.2% (active).

On to `CC(=O)Nc1ccc(N2C(=O)C3C4C=CC(CC4)C3C2=O)cc1` (stereo not drawn), for which the activity change, negative = inhibition is -0.366%.

`Cn1cccc1/C=N/NC(=O)CNc1cccc2ccccc12`: the activity change, negative = inhibition is -1.22%.

As for `CN1C(=O)c2cccc3c(N)ccc(c23)C1=O`, the activity change, negative = inhibition was 0.398%.

As to `Cc1ccc(Cn2c(C)c3cnn(CC(=O)NCc4ccccn4)c(=O)c3c2C)cc1`, the activity change, negative = inhibition was 0.293%.

Regarding `Cc1cccnc1NC(=O)CSc1nnc(COc2ccc(C(C)C)cc2)n1C`, the activity change, negative = inhibition is -3.92%.

In the case of `COc1ccc(N2CCN(C(C)=C3C(=O)c4ccccc4C3=O)CC2)cc1`, the activity change, negative = inhibition is -5.52%.

For `COc1ccc(-c2ccc(C3C4C=CCCC4(C)C(=O)N3Cc3ccccc3)c(F)c2)cc1OC` (stereo not drawn), the activity change, negative = inhibition is 2.19%.

As for `CC(C)CCC(C)NC(=O)c1ccc2nccnc2c1` (stereo not drawn), the activity change, negative = inhibition is 2.87%.

Consider `O=C1C(c2ccccn2)=[N+]([O-])c2ccccc21`, for which the activity change, negative = inhibition was -40.5% (active).

Regarding `O=S(=O)(Nc1cccc(Oc2ccc(Cl)cc2)n1)c1ccc(F)cc1`, the activity change, negative = inhibition was 3.65%.

For the compound `Cc1c(C)c2ccc(OCC(=O)N3CCN(c4cccc(Cl)c4)CC3)cc2oc1=O`, the activity change, negative = inhibition is 1.47%.

Take `COc1ccc(OCC(=O)Nc2ccc(NC(=O)c3ccco3)c(C)c2)cc1`: the activity change, negative = inhibition was -0.451%.

Consider `Clc1ccccc1CSc1nnc(-c2ccco2)c(-c2ccco2)n1`, for which the activity change, negative = inhibition is -6.43%.

As for `CC1(C)c2[nH]c3ccccc3c2C[C@H]2C(=O)N(N)CC(=O)N21`, the activity change, negative = inhibition was 2.07%.

`Cc1ccc(-c2nc3ccccc3[nH]c2=O)cc1`: the activity change, negative = inhibition is 1.32%.

Consider `Cc1cc2nc3c(=O)n(Cc4ccccc4)c(=O)[nH]c3nc2cc1N`, for which the activity change, negative = inhibition is -26.3%.

Take `COCCCNc1nc2ccccc2nc1NS(=O)(=O)c1ccc(F)cc1`: the activity change, negative = inhibition was 3.51%.

Turning to `CCOCCCNC(=O)c1cn(CC(C)C)c(=O)c2c1c1ccccc1n2C`, the activity change, negative = inhibition is 1.3%.

As for `CC1(OC(=O)C2CCCC2)C(=O)C=C2C=C(c3ccc(C#N)cc3)OC=C2C1=O` (stereo not drawn), the activity change, negative = inhibition was -0.443%.

Regarding `Cc1ccc(C(=O)N2CCCCCC2)cc1Br`, the activity change, negative = inhibition was 0.385%.

For the compound `CCOC(=O)C1=NO[C@@]2(C=C(Br)C(=O)[C@H]3O[C@H]32)C1`, the activity change, negative = inhibition is 1.71%.

For the compound `CC(C)(C)NC(=O)COc1ccc(CNc2ccc3[nH]c(=O)[nH]c3c2)cc1`, the activity change, negative = inhibition is -49.7% (active).

For `COc1ccc(N=C(C)c2sc3ccccc3c2O)cc1`, the activity change, negative = inhibition is -5.39%.

For `Cc1cc(C)c(C#N)c(N2CCC(C(N)=O)CC2)n1`, the activity change, negative = inhibition is 0.379%.

Take `CCOC(=O)c1c(C)[nH]c(C)c1S(=O)(=O)N(C)CC(=O)Nc1ccccc1C`: the activity change, negative = inhibition was 0.829%.

For `O=C(NCc1ccccc1Cl)c1ccc2c(=O)n(CC3CCCO3)c(=S)[nH]c2c1` (stereo not drawn), the activity change, negative = inhibition is 2.3%.

In the case of `CCOc1ccc(NC(=O)CCC(=O)N/N=C/c2ccc([N+](=O)[O-])s2)cc1`, the activity change, negative = inhibition is 0.71%.

For the compound `Cc1ccccc1-n1nc(C)c2cc(C(=O)NC3CC3)sc21`, the activity change, negative = inhibition was 5.2%.

On to `CN(C)C(=O)CSc1n[nH]c(-c2ccco2)n1`, for which the activity change, negative = inhibition was -32.9% (active).

On to `CSC(=S)N/N=C/c1c[nH]c2ccccc12`, for which the activity change, negative = inhibition is -0.216%.

Turning to `Cc1ccc(/C=N/NC(=O)COc2ccccc2-c2ccccc2)cc1`, the activity change, negative = inhibition is 0.851%.

With `COc1ccc(OCCCON2C(=O)c3ccccc3C2=O)cc1`, the activity change, negative = inhibition is 0.279%.

As for `CCOC(=O)c1cc2c(ccn2C)n1CC(=O)N1CCC(C)CC1`, the activity change, negative = inhibition is -41.2% (active).

For the compound `Cc1cc(C)cc(NC(=O)NCc2ccccn2)c1`, the activity change, negative = inhibition is -0.5%.

Consider `CC(C)C1=CC2=CC[C@@H]3[C@](C)(CO)CCC[C@]3(C)C2CC1` (stereo partly drawn), for which the activity change, negative = inhibition is -1.26%.

As for `O=C(Nc1cccc2ncccc12)C(Cl)(Cl)Cl`, the activity change, negative = inhibition is 0.503%.

`Cc1ccc(-c2ccnc3[nH]n(-c4ccccc4)c(=O)c23)cc1`: the activity change, negative = inhibition is 2.09%.

In the case of `COc1ccc(-c2nc3c(c4c2C[C@H](c2ccccc2)OC4)CN(C(=O)c2ccco2)CC3)c(C)c1`, the activity change, negative = inhibition was -0.274%.

As to `O=C(NCc1ccccn1)c1ccc2nc(-c3ccco3)c(-c3ccco3)nc2c1`, the activity change, negative = inhibition is -38.7% (active).

`Cc1ccc(C2C3=C(Nc4[nH]n(-c5ccccc5)c(=O)c42)c2ccccc2C3=O)cc1` (stereo not drawn): the activity change, negative = inhibition was -44% (active).

For `CCn1nccc1C(=O)Nc1ccc(S(=O)(=O)NC23CC4CC(CC(C4)C2)C3)cc1`, the activity change, negative = inhibition is -40.9% (active).

With `O=C(N/N=C/c1cccc(OC(=O)c2ccc([N+](=O)[O-])cc2)c1)c1cccnc1`, the activity change, negative = inhibition was 0.693%.

As to `C=C1C([C@@]2(C)C(OC(C)=O)CC(=O)O[C@@](C)(COC(C)=O)C2CC(=O)OC)C(OC=O)C(OC(=O)C(O)C(C)CC)[C@]2(C)C(c3ccoc3)CC(=O)C12O` (stereo partly drawn), the activity change, negative = inhibition was -3.85%.

Consider `Cc1ccc(C(=O)NCCN2CCOCC2)cc1C`, for which the activity change, negative = inhibition is 3.18%.

Turning to `Cc1cccc(NC(=S)NCc2ccc3[nH]c4c(c3c2)CCCC4)c1`, the activity change, negative = inhibition is -0.782%.

For the compound `Cc1cccc(OCC(=O)NCCNC(=O)c2cccnc2)c1`, the activity change, negative = inhibition was 0.0752%.

As for `Cc1ccc(-c2c3c(=O)n(C)c(=O)n(C)c3cn2-c2ccccc2O)cc1`, the activity change, negative = inhibition is -32% (active).

With `CCn1nccc1C(=O)Nc1ccc(Cl)c(Cl)c1`, the activity change, negative = inhibition is 0.939%.

As for `CCOC(=O)C1(CCOc2ccccc2)CCN(Cc2cc(OC)c(O)cc2Cl)CC1`, the activity change, negative = inhibition is -3.97%.

On to `CCOC(=O)C1CCCN(S(=O)(=O)c2ccc(-n3cnnn3)c(C)c2)C1` (stereo not drawn), for which the activity change, negative = inhibition is 2.06%.

On to `CC(=O)Nn1cc2c(=O)n(C)c(=O)n(C)c2c1`, for which the activity change, negative = inhibition was -0.0563%.

As for `Cc1ccc(CNC(=O)Cn2cnc(S(=O)(=O)N3CCCCC3)c2)o1`, the activity change, negative = inhibition was 0.0578%.

For `CNC(=O)C1(C)C=CC2(CCCCC2)N1C(C)=O` (stereo not drawn), the activity change, negative = inhibition was -1.27%.

In the case of `O=C1c2ccccc2C(=O)N1c1cccc2ccccc12`, the activity change, negative = inhibition was 2.72%.

For the compound `Cc1ccc(OCC(=O)Nc2ccccc2Sc2ccc(Cl)cc2)c([N+](=O)[O-])n1`, the activity change, negative = inhibition is -30.3% (active).

`Cc1cc2c(cc1S(=O)(=O)NCc1ccc(Cl)cc1)OCC(=O)N2`: the activity change, negative = inhibition was 1.64%.

Consider `CCN1C(=S)N[C@@H](c2cccc(C(F)(F)F)c2)C(C(=O)OC)=C1C`, for which the activity change, negative = inhibition was 2.17%.

Regarding `CC1C(=O)C(C)C(c2ccc(O)cc2)NC1c1ccc(O)cc1` (stereo not drawn), the activity change, negative = inhibition is -1.45%.

Regarding `O=[N+]([O-])c1ccc(N=Cc2c(O)ccc3ccccc23)cc1`, the activity change, negative = inhibition was -37.8% (active).

Turning to `CCOC(=O)c1c(-c2ccc(C)cc2)csc1/N=C(\C)C1=C(O)c2ccccc2C1=O`, the activity change, negative = inhibition was 3.5%.

On to `CCn1c(CNc2ccc(OC)cc2)nnc1SCC(=O)c1ccc(OC)cc1`, for which the activity change, negative = inhibition is -36.8% (active).

For the compound `O=C1Nc2ccc([N+](=O)[O-])cc2C1=Nc1cccc(CO)c1`, the activity change, negative = inhibition is -33% (active).

As for `Oc1c(C=Nc2cccc3nsnc23)ccc2ccccc12`, the activity change, negative = inhibition was -48.9% (active).

`O=C(NCc1ccco1)O[C@@H]1C(=O)c2cc(Br)ccc2O[C@H]1c1ccc2c(c1)OCO2`: the activity change, negative = inhibition was -0.223%.

As to `CC(C)Oc1c(Br)cc(Br)cc1/C=N/NC(N)=S`, the activity change, negative = inhibition is -0.43%.

For `COc1ccc(CC(=O)NCC(=O)N/N=C/c2cc(Br)ccc2OC)cc1`, the activity change, negative = inhibition was -33.8% (active).

As for `Cc1noc(C)c1C(=O)N1CCOCC1`, the activity change, negative = inhibition is 0.778%.

`N#Cc1c(-c2ccccc2)cc(-c2ccccc2)nc1SCC(=O)O`: the activity change, negative = inhibition is 5.25%.

With `COC(=O)[C@@]1(Cc2ccc(F)cc2)[C@H]2c3cc(C(=O)N4CCCC4)n(C[C@H](O)CO)c3C[C@H]2CN1C(=O)c1ccccc1`, the activity change, negative = inhibition was 4.89%.

For `CCOC(=O)c1c(C)[nH]c2c1-c1ccccc1C(=O)C2=O`, the activity change, negative = inhibition is -46.9% (active).

As to `COCc1cc(C)n(CC(=O)NCC2CCCO2)c(=O)c1C#N` (stereo not drawn), the activity change, negative = inhibition was 0.717%.

In the case of `C=CC1=C2C=C(C3CC3)N(C(CO)CO)C=C2C(=O)C(C)(OC(=O)c2ccco2)C1=O` (stereo not drawn), the activity change, negative = inhibition was -18.7%.

Regarding `O=[N+]([O-])c1ccc(N/N=C/c2ccccc2)cc1`, the activity change, negative = inhibition was 1.24%.

Take `COc1ccc2c(c1)N(C)/C(=C1/SC(=S)N(NC(C)=O)C1=O)S2`: the activity change, negative = inhibition was -2.99%.

As to `CCCc1cc(=S)n2c([nH]c3ccccc32)c1C#N`, the activity change, negative = inhibition is -7.83%.

For the compound `COc1ccc(C(=O)NC2=NCCS2)c(OC)c1`, the activity change, negative = inhibition was 0.219%.

`CC(C)CNS(=O)(=O)c1ccc(CCC(=O)NCc2ccc(Cl)cc2)cc1`: the activity change, negative = inhibition is 2.27%.
